From PubChem BioAssay (NCATS) come the findings set out here.

Records with an inconclusive call do not appear. The source made the active and inactive calls. Calls follow the shape of the dose curve; as a rule, active = well fitted inhibition curve with a large enough effect; inconclusive = small, poorly fitted or top-dose-only effect; inactive = no such curve, though single readings can be large or run the other way.
Potency is read from the fitted curve at half-maximal effect.

A short description of this experiment: qHTS to identify inhibitors of the type 1 interferon - major histocompatibility complex class I in skeletal muscle: primary screen against the NCATS Mechanism Interrogation Plate v5.0 (MIPE) Libary (AID 1347411). Also: nearly all actives have a fitted effect of over 65% in size.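 As to activity change, negative = inhibition: plate controls were vehicle for no effect and reference inhibitor for full effect.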 As to conditions: iHSKM cells + IFN-b, HiBiT-tagged MHC-I luminescence, 24 h; series mostly up to 45.8 µM; activity change, negative = inhibition: at the top concentration. From the text: Assay Submitter (PI): Travis B. Kinder Ph.D. & James Inglese Ph.D.
Assay Development and Screening Technology Laboratory (ADST)
National Center for Advancing Translational Sciences (NCATS), Rockville, MD
National Institute of Health (NIH), Bethesda, Maryland
Idiopathic inflammatory myopathies, collectively referred to as myositis, are a group of rare autoimmune diseases characterized by skeletal muscle inflammation, weakness, and usually accompanied by systemic pathologies of the skin, lungs, or vasculature. Current immunosuppressive therapies and glucocorticoids are often not curative and are accompanied by harsh side effects, especially in children with juvenile myositis. We initiated a drug repurposing and development program to identify more targeted, less toxic therapeutics to treat myositis. Although its cause is not known, muscle from a subset of patients have an abundance of the inflammatory type 1 interferon (IFN) and a down-stream product major histocompatibility complex class I (MHC class I), which are both thought to contribute to damage and weakness. We conducted quantitative high throughput screening on 6,576 compounds (4,679 unique) through a series of cell-based assays to identify those that inhibit the IFN-stimulated expression of MHC class I in muscle precursor cells (myoblasts). The compound identification and evaluation strategy utilized a primary screen with reporter-tagged MHC class I in genome-engineered myoblasts, ATP content counter screen for viability, HLA-ABC immunofluorescence secondary screen, and HLA-B RT-qPCR tertiary screen.
The primary screen utilized CRISPR/Cas9 genome-engineering of immortalized human myoblasts, C25cl48, where a pro-luminescent reporter HiBit was fused to the C-terminus of endogenous MHC class I allele HLA-B*08:01 (HLA-B HiBit myoblasts). HiBit is an 11 amino acid fragment of NanoLuc luminescent reporter (Promega Corporation), and when complexed to the larger LgBit fragment, the reconstituted enzyme produces light in the presence of furimazine substrate (Schwinn et al., 2018). Briefly, HLA-B HiBit myoblasts were plated into 1536-well plates, treated with 4.0 ng/ml human IFN-beta and 2,480 compounds from the NCATS Mechanism Interrogation Plate v5.0 (MIPE5.0) in an 11-point, 1:3 titration with a high final concentration of 46 uM. After 24 hrs of treatment, cells were assayed by Nano-Glo HiBiT Lytic Detection System (Promega) and luminescence measured by a ViewLux 1430 Ultra HTS (Perkin Elmer).
Schwinn MK, Machleidt T, Zimmerman K, Eggers CT, Dixon AS, Hurst R, Hall MP, Encell LP, Binkowski BF, Wood K V. 2018. CRISPR-Mediated Tagging of Endogenous Proteins with a Luminescent Peptide. ACS Chem Biol 13:467-474. doi:10.1021/acschembio.7b00549
PROTOCOL TABLE (as described by Inglese et al., 2007)
SEQUENCE No. (e.g., 1, 2, 3, etc.); […] (e.g., Cells, Incubation, Reagent, etc.); VALUE; DESCRIPTION
1a; Cells; 5 uL; Use a Multidrop Combi (Thermo Scientific) to seed 300 cells/well into 24 Greiner 1536 well white/solid bottom, high base, TC plates in 5 ul/well of iHSKM growth medium (GM) without dexamethasone into columns 1+2. Add metal lids with gas-exchange holes
1b; Cells; 5 uL; Use a Multidrop Combi (Thermo Scientific) to seed 300 cells/well into 24 Greiner 1536 well white/solid bottom, high base, TC plates in 5 ul/well of iHSKM GM without dexamethasone + 4 ng/ml IFN-b into columns 3 - 48. Add metal lids with gas-exchange holes
2; Incubate; 1 hr; Incubate at 37 C, 5% CO2, 95% RH
3; Compounds; 23 nl; Use Pin Tool (Wako) to transfer DMSO control, ruxolitinib IFN-b inhibitor control [High Concentration = 80 uM final, 16-pt, 1:2 in duplicate], and library compounds in DMSO
4; Incubate; 24 hrs; Incubate at 37 C, 5% CO2, 95% RH
5; Dispense; 2.5 ul; Use BioRAPTR FRD (Beckman Coulter) to add HiBit lytic reagent
6; Incubate; 10 min; Incubate in the dark at ambient temperature for lysis
7; Detector; 5 sec; Measure luminescence with ViewLux 1430 Ultra HTS (Perkin Elmer). […]
(In general: Quantitative high-throughput screening tests each substance at several concentrations.)
For the compound `COC(=O)[C@@H]1CC2=CC(=O)CC[C@]2(C)[C@@]23O[C@@H]2C[C@@]2(C)[C@@H](CC[C@@]24CCC(=O)O4)[C@H]13`, the “activity change, negative = inhibition” value is -0.856% (inactive).

With `CC(=O)OCC(=O)[C@@]12N=C(C)O[C@@H]1C[C@H]1[C@@H]3CCC4=CC(=O)C=C[C@]4(C)[C@H]3[C@@H](O)C[C@@]12C`, the “activity change, negative = inhibition” value was -19.9% (inactive).

On to `CC[C@H](C)C(=O)O[C@H]1CCC=C2C=C[C@H](C)[C@H](CC[C@@H]3C[C@@H](O)CC(=O)O3)[C@H]21`, for which the “activity change, negative = inhibition” value is -15.2% (inactive).

As for `CC(=O)OCC(=O)[C@@]12OC(C)(C)O[C@@H]1C[C@H]1[C@@H]3C[C@H](F)C4=CC(=O)C=C[C@]4(C)[C@@]3(F)[C@@H](O)C[C@@]12C`, the “activity change, negative = inhibition” value is -18.9% (inactive).

Regarding `CC/C(=C(/CC)c1ccc(O)cc1)c1ccc(O)cc1`, the “activity change, negative = inhibition” value was -6.6% (inactive).

Turning to `COc1c(C)c2c(c(O)c1C/C=C(\C)CCC(=O)O)C(=O)OC2`, the “activity change, negative = inhibition” value was -22.1% (inactive).

Take `CC(=O)N(O)CCCCCNC(=O)CCC(=O)N(O)CCCCCNC(=O)CCC(=O)N(O)CCCCCN`: the “activity change, negative = inhibition” value was 12.9% (inactive).

As to `CN(C)CC/C=C1/c2ccccc2COc2ccc(CC(=O)O)cc21`, the “activity change, negative = inhibition” value is 6.42% (inactive).

For the compound `COc1cccc2c1C(=O)c1c(O)c3c(c(O)c1C2=O)C[C@@](O)(C(=O)CO)C[C@@H]3O[C@H]1C[C@H](N)[C@H](O)[C@H](C)O1`, the Potency was 829 nM (active).

Consider `CC(=O)O[C@]1(C(C)=O)CC[C@H]2[C@@H]3C[C@H](C)C4=CC(=O)CC[C@]4(C)[C@H]3CC[C@@]21C`, for which the “activity change, negative = inhibition” value is -29.5% (inactive).

As for `C[C@]12C=CC(=O)C=C1CC[C@@H]1[C@@H]2[C@@H](O)C[C@@]2(C)[C@H]1CC[C@]2(O)C(=O)CO`, the “activity change, negative = inhibition” value is -4.46% (inactive).

In the case of `CC1(C)O[C@@H]2C[C@H]3[C@@H]4C[C@H](F)C5=CC(=O)C=C[C@]5(C)[C@H]4[C@@H](O)C[C@]3(C)[C@]2(C(=O)CO)O1`, the “activity change, negative = inhibition” value is -16.2% (inactive).

On to `Nc1ccn([C@@H]2O[C@H](CO)[C@@H](O)C2(F)F)c(=O)n1`, for which the “activity change, negative = inhibition” value is 1.46% (inactive).
